Experimental data reported in paper PMC5540273 (PLoS ONE, 2017).

Columns and labels:
Details in all cases: concentration: 1 μM,replicates: in singlicate; n = 1
FGFR1 = tested on: FGFR1
FGFR2 = tested on: FGFR2
FGFR3 = tested on: FGFR3
FGFR4 = tested on: FGFR4
FGR = tested on: FGR
FLT1 = tested on: FLT1
FLT3-autoinhibited = tested on: FLT3-autoinhibited
FLT3 = tested on: FLT3
FLT4 = tested on: FLT4
FRK = tested on: FRK
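Further: KINOMEscan kinase panel screen.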

CN1CCN(CCNc2nc3cc(Oc4ccc(NC(=O)Nc5cc(C(F)(F)F)ccc5F)cc4)ccc3[nH]2)CC1.Cl.Cl [GW768504]
%Inh (FGFR1): 6% | %Inh (FGFR2): 0% | %Inh (FGFR3): 0% | %Inh (FGFR4): 0% | %Inh (FGR): 0% | %Inh (FLT1): 90.7% | %Inh (FLT3-autoinhibited): 0% | %Inh (FLT3): 98.1% | %Inh (FLT4): 49% | %Inh (FRK): 69%

Cc1cccc2c(-c3ccncc3)c(-c3ccc(F)cc3)nn12.Cl [GW461487]
%Inh (FGFR1): 0% | %Inh (FGFR2): 33% | %Inh (FGFR3): 4% | %Inh (FGFR4): 9% | %Inh (FGR): 2% | %Inh (FLT1): 8% | %Inh (FLT3-autoinhibited): 0% | %Inh (FLT3): 0% | %Inh (FLT4): 0% | %Inh (FRK): 0%

Cc1nnc(-c2ccc3occ(-c4ccc(S(C)=O)cc4)c3n2)o1 (stereo not drawn)
%Inh (FGFR1): 0% | %Inh (FGFR2): 0% | %Inh (FGFR3): 0% | %Inh (FGFR4): 0% | %Inh (FGR): 25% | %Inh (FLT1): 0% | %Inh (FLT3-autoinhibited): 0% | %Inh (FLT3): 0% | %Inh (FLT4): 0% | %Inh (FRK): 0%

N#Cc1cccc(C(=O)NC2CCN(c3ccnc(Nc4ccc(F)cc4)n3)C2)c1 (stereo not drawn) [GSK1379708]
%Inh (FGFR1): 7% | %Inh (FGFR2): 0% | %Inh (FGFR3): 0% | %Inh (FGFR4): 1% | %Inh (FGR): 18% | %Inh (FLT1): 20% | %Inh (FLT3-autoinhibited): 0% | %Inh (FLT3): 0% | %Inh (FLT4): 20% | %Inh (FRK): 6%

Cc1ccn2nc(-c3ccc(F)cc3)c(-c3ccncc3)c2c1.Cl [GW457859]
%Inh (FGFR1): 0% | %Inh (FGFR2): 85% | %Inh (FGFR3): 4% | %Inh (FGFR4): 0% | %Inh (FGR): 0% | %Inh (FLT1): 15% | %Inh (FLT3-autoinhibited): 14% | %Inh (FLT3): 0% | %Inh (FLT4): 0% | %Inh (FRK): 0%

Cn1cc(-c2cccc3c(N)c(C(N)=O)nnc23)cn1
%Inh (FGFR1): 25% | %Inh (FGFR2): 2% | %Inh (FGFR3): 12% | %Inh (FGFR4): 9% | %Inh (FGR): 9% | %Inh (FLT1): 0% | %Inh (FLT3-autoinhibited): 30% | %Inh (FLT3): 27% | %Inh (FLT4): 15% | %Inh (FRK): 2%

CCn1c(-c2nonc2N)nc2cncc(CNC3CCNCC3)c21.Cl [SB-747651]
%Inh (FGFR1): 0% | %Inh (FGFR2): 0% | %Inh (FGFR3): 5% | %Inh (FGFR4): 6% | %Inh (FGR): 1% | %Inh (FLT1): 8% | %Inh (FLT3-autoinhibited): 3% | %Inh (FLT3): 0% | %Inh (FLT4): 10% | %Inh (FRK): 0%

CCN1CCN(CCCC(=O)Nc2n[nH]c3nc(-c4ccc(O)cc4)c(Br)cc23)CC1 [SB-731579]
%Inh (FGFR1): 0% | %Inh (FGFR2): 0% | %Inh (FGFR3): 0% | %Inh (FGFR4): 0% | %Inh (FGR): 0% | %Inh (FLT1): 0% | %Inh (FLT3-autoinhibited): 0% | %Inh (FLT3): 61% | %Inh (FLT4): 0% | %Inh (FRK): 0%

O=c1[nH]cc(-c2ccc(O)cc2)c2sc(-c3ccncc3)cc12 [GSK1033723]
%Inh (FGFR1): 0% | %Inh (FGFR2): 0% | %Inh (FGFR3): 16% | %Inh (FGFR4): 13% | %Inh (FGR): 21% | %Inh (FLT1): 9% | %Inh (FLT3-autoinhibited): 0% | %Inh (FLT3): 0% | %Inh (FLT4): 1% | %Inh (FRK): 0%

Cc1ccc2c(-c3ccnc(Nc4ccc(C(F)(F)F)cc4)n3)cnn2n1 [GW819776]
%Inh (FGFR1): 5% | %Inh (FGFR2): 0% | %Inh (FGFR3): 0% | %Inh (FGFR4): 6% | %Inh (FGR): 4% | %Inh (FLT1): 0% | %Inh (FLT3-autoinhibited): 0% | %Inh (FLT3): 59% | %Inh (FLT4): 0% | %Inh (FRK): 20%

Cn1ccc2ncnc(Oc3ccc(NC(=O)Nc4cc(C(C)(C)C)on4)c(Cl)c3)c21
%Inh (FGFR2): 72% | %Inh (FGFR3): 23% | %Inh (FGFR4): 73% | %Inh (FGR): 32% | %Inh (FLT1): 97.6% | %Inh (FLT3-autoinhibited): 15% | %Inh (FLT3): 99.9% | %Inh (FLT4): 99.8% | %Inh (FRK): 96.3%

O=C1NCCc2[nH]c(-c3ccncc3)cc21
%Inh (FGFR1): 0% | %Inh (FGFR2): 4% | %Inh (FGFR3): 10% | %Inh (FGFR4): 0% | %Inh (FGR): 20% | %Inh (FLT1): 6% | %Inh (FLT3-autoinhibited): 12% | %Inh (FLT3): 0% | %Inh (FLT4): 0% | %Inh (FRK): 0%

CC(C)S(=O)(=O)N1CCN(Cc2ccc3c(c2)nc(NC(=O)c2ccsc2)n3C[C@H](O)c2ccccc2)CC1 [GW635815]
%Inh (FGFR1): 12% | %Inh (FGFR2): 16% | %Inh (FGFR3): 0% | %Inh (FGFR4): 8% | %Inh (FGR): 74% | %Inh (FLT1): 71% | %Inh (FLT3-autoinhibited): 90.4% | %Inh (FLT3): 98% | %Inh (FLT4): 0% | %Inh (FRK): 3%

CN1CCN(CCCNc2nccc(-c3c(-c4ccc(F)cc4)nn4cc(C(N)=O)ccc34)n2)CC1 [GW622475]
%Inh (FGFR1): 28% | %Inh (FGFR2): 0% | %Inh (FGFR3): 8% | %Inh (FGFR4): 0% | %Inh (FGR): 0% | %Inh (FLT1): 54% | %Inh (FLT3-autoinhibited): 1% | %Inh (FLT3): 10% | %Inh (FLT4): 28% | %Inh (FRK): 0%

CS(=O)(=O)c1cccc(CNc2nc(Nc3ccc4c(c3)[C@@H]3C[C@@H]4CNC3=O)ncc2C(F)(F)F)c1
%Inh (FGFR1): 86% | %Inh (FGFR2): 85% | %Inh (FGFR3): 73% | %Inh (FGFR4): 92.1% | %Inh (FGR): 31% | %Inh (FLT1): 94.4% | %Inh (FLT3-autoinhibited): 75% | %Inh (FLT3): 99.6% | %Inh (FLT4): 99.4% | %Inh (FRK): 0%

COc1cccc(C2=C(Nc3cccc(Cl)c3)C(=O)NC2=O)c1 [SB-341556]
%Inh (FGFR1): 21% | %Inh (FGFR2): 23% | %Inh (FGFR3): 29% | %Inh (FGFR4): 15% | %Inh (FGR): 5% | %Inh (FLT1): 13% | %Inh (FLT3-autoinhibited): 4% | %Inh (FLT3): 0% | %Inh (FLT4): 15% | %Inh (FRK): 16%
